Results as given in PubChem BioAssay (NCI).
The panel holds about 83,000 compounds, 20% with a hit somewhere; the sample as a whole holds those more often.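 For each line, cells grew in 96-well plates with the test compound present at a single concentration for 48 hours.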 Values without a mark were called inactive. Activity calls are given as the source filed them. How the source made its calls: active means growth percent below 10; inactive means the rest.

What follows are compounds tested on SW-620 colon (assay: NCI-60 one-dose screen, 48 h (100 = growth as untreated, 0 = no growth, -100 = all killed)). Conditions: 10 µM unless noted.

SMILES | growth
N#CC1=C(c2cccs2)Nc2c(c(-c3ccccc3)nn2-c2ccccc2)C12C(=O)Nc1ccccc12 (centres undefined) | 8.74% (active)
O=C1CC(c2ccc(I)cc2)OC2C=Cc3ccccc3C12 (centres undefined) | 103%
COc1ccc([C@H]2C(C(=O)c3ccc(Cl)cc3)C3(N[C@@H]2c2ccccc2)C(=O)Nc2ccccc23)cc1 (some centres undefined) | 34.7%
COc1ccc2c(c1)N=c1c-2cc2c(O)[nH]c(=S)n2c1=O | 47.4%
Cc1cc(N=C(N)c2ccccc2)ccc1OCCCCCCCCn1ccnc1 | 20%
CS(=O)(=O)Nc1cc(-c2ccc3ncnc(N4CCc5cc(F)c(Cl)cc54)c3c2)cnc1Cl | 32.7%
COc1cc(NC(=O)C(C)C)ccc1C(=O)NC(=S)Nc1ccc(S(N)(=O)=O)cc1 | 107%
CC1=C(C(=O)OC(C)C)C(c2ccc(O)cc2)NC(=O)N1 (centres undefined) | 103%
COc1cccc(/C=C/c2nc3ccccc3c(=O)n2CC(=O)Nc2ccccc2)c1 | 51.1%
COC(=O)c1c(C(=O)OC)c2ccc3c4ccccc4ccc3n2c1C(=O)OC | 111%
CCCCCCCCc1cccc(CC(=O)Nc2ccc(C)cc2C(=O)O)c1 | 51.2% [25 µM]
O=C(c1cc2cc(OCCCN3CCC3)ccc2[nH]1)N1C[C@@H](CCl)c2c1cc(OCc1ccccc1)c1ccccc21 | 0.696% (active)
CC(C)(C)OC(=O)N1CCC2(CC1)Oc1ccccc1[C@H]1CC(c3ccc(Br)cc3)=NN12 | 83%
COc1ccc(NC2=C(I)C(=O)C(C)=C(C)C2=O)cc1 | 62.1%
